Among the data in PubChem BioAssay are composite z-score and z-score values, retold here.

Assay [1] concerns Plasmodium falciparum Sir2 (PF13_0152, Sir2A). The assay can be described thus: pfSir2 binders on small-molecule microarrays, primary screen, biochemical, small-molecule microarray, 635 nm fluorescence (AID 1098).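 Also: score merges spot fluorescence intensity with its signal-to-noise ratio.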 Conditions: small-molecule microarray binding, fluorescence 635 nm; higher = more signal.
Assay [2] in a line: small-molecule microarray binders of probe aDKK1, primary screen, biochemical, biotinylated probe, 635/667 nm fluorescence (AID 1099).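 Also: score merges 667nm spot fluorescence with signal to noise across triplicate slides; reference of the scale not given here.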 To be noted: higher = more signal.
Assay [3] is described as follows: small-molecule microarray binders of probe aCHRDL2, primary screen, biochemical, biotinylated probe, 635/667 nm fluorescence (AID 1100). Conditions: higher = more signal.
Assay [4] can be described thus: splicing luciferase reporter signal modulators, primary screen, spliceosome inhibition project, cell-based, HEK293, splice +/- reporter (AID 1101).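 Also: HEK293 cells carrying a splicing-competent luciferase reporter gene; test concentration not given here.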 Conditions: luminescence, 24 h, higher = more signal, called active from +8 up or from −8 down. Background: Reporter assays use an easily measured gene product as a stand-in for the process of interest.
Assay [5] deals with Fibroblast growth factor 10 (Homo sapiens) (UniProt O15520). Nature of the assay: FGF10 binders on small-molecule microarrays, primary screen, biochemical, small-molecule microarray, 635 nm fluorescence (AID 1102). Conditions: FGF10 binding, fluorescence 635 nm, higher = more signal.
The test system of assay [6] is glycogen synthase kinase-3 (GSK3A per assay name; protocol says GSK3B). The assay can be described thus: GSK3 binders on small-molecule microarrays, primary screen, biochemical, small-molecule microarray, 635 nm fluorescence, GSK3A (AID 1103). Also: the record names both GSK3A and GSK3B. To be noted: small-molecule microarray binding, fluorescence 635 nm; higher = more signal.
The target of assay [7] is Epidermal growth factor receptor (Homo sapiens) (UniProt P00533). The assay can be described thus: EGFR binders on small-molecule microarrays, primary screen, biochemical, small-molecule microarray, 635 nm fluorescence (AID 1104).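 Also: score merges 667 nm emission intensity with spot signal to noise over triplicate slides.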 Conditions: EGFR binding, higher = more signal.
The target of assay [8] is Follistatin-related protein 3 (Homo sapiens) (UniProt O95633). Nature of the assay: FSTL3 binders on small-molecule microarrays, primary screen, biochemical, small-molecule microarray, 635 nm fluorescence (AID 1105).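 Also: score merges emission near 667 nm and signal to noise per printed spot across three slides.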 Conditions: FSTL3 binding, higher = more signal.
The target in assay [9] is Dickkopf-related protein 1 (Homo sapiens) (UniProt O94907). Nature of the assay: DKK1 binders on small-molecule microarrays, primary screen, biochemical, small-molecule microarray, 635 nm fluorescence scan (AID 1106).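 Also: score merges emission near 667 nm with signal to noise over three replicate slides.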 To be noted: DKK1 binding, higher = more signal.
Assay [10] deals with Inhibin beta A chain (activin A). The assay can be described thus: INHBA (activin A) binders on microarrays, primary screen, biochemical, small-molecule microarray, 635 nm fluorescence scan (AID 1107).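 Also: mouse activin A protein probed at 4.33 µg/mL on printed slides; score merges bound-protein fluorescence near 667 nm with spot signal-to-noise.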 To be noted: small-molecule microarray binding, higher = more signal.

Structures are written as SMILES. Calls of active or inactive are those of the source.

Sequence of Epidermal growth factor receptor (Homo sapiens) (P00533 whole entry, looked up): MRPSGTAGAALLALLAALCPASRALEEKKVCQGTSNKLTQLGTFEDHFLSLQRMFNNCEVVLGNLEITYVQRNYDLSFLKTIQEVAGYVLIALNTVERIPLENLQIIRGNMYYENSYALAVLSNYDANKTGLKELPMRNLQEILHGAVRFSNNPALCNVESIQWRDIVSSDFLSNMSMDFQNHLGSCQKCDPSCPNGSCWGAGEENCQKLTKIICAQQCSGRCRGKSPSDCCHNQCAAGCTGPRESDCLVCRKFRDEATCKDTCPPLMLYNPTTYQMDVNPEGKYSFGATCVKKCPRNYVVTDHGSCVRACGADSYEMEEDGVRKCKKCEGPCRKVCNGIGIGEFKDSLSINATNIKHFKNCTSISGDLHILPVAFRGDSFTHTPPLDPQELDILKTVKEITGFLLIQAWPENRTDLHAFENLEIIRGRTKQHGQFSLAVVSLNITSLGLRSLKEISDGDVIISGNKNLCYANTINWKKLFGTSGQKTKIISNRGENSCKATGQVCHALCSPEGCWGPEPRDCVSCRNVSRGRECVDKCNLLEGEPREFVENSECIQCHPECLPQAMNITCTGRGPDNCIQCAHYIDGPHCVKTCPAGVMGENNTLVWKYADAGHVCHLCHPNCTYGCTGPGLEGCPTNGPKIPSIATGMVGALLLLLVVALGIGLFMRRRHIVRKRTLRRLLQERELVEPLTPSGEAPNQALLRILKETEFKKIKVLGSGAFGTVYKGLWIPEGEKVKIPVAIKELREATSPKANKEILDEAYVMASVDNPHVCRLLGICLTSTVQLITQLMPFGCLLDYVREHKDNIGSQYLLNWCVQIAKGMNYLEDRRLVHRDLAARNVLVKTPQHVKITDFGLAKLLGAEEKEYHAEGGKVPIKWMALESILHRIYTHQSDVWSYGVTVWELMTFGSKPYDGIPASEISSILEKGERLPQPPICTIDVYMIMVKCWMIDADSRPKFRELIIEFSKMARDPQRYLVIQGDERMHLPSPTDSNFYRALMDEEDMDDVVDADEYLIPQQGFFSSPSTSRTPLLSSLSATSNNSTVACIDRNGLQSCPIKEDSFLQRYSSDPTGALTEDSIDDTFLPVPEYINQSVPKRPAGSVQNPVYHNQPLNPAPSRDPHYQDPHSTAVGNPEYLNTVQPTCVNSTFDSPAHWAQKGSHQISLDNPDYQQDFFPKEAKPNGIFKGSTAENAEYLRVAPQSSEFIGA
Sequence of Follistatin-related protein 3 (Homo sapiens) (O95633 whole entry, looked up): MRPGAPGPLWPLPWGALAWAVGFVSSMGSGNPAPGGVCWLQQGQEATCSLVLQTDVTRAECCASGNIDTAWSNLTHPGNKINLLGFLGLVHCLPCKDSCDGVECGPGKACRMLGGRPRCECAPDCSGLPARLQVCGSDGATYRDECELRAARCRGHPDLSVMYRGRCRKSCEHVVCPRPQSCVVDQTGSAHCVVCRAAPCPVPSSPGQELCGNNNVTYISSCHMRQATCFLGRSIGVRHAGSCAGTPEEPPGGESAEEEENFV
Sequence of Fibroblast growth factor 10 (Homo sapiens) (O15520 whole entry, looked up): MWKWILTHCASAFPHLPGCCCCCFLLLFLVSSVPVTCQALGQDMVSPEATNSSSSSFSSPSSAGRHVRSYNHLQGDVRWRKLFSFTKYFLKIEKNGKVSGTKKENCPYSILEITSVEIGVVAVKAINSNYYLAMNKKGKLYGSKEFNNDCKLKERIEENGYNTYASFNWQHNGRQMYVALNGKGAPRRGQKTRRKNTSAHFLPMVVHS
Sequence of Dickkopf-related protein 1 (Homo sapiens) (O94907 whole entry, looked up): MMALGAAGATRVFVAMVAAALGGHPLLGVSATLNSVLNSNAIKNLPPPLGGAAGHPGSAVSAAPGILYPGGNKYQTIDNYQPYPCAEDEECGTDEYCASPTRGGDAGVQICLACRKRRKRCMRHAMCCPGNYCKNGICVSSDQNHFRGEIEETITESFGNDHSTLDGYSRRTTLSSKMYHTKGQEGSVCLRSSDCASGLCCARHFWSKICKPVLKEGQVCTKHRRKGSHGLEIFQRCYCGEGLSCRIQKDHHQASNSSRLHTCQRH

Take `COC(=O)[C@@]1(Cc2ccc(OC)cc2)[C@H]2c3cc(C(=O)N(C)C)n(Cc4ccc(C(F)(F)F)nc4)c3C[C@H]2CN1C(=O)c1ccccc1`: the composite z-score was 0.707 in [1]; 1.15 in [2]; 0.784 in assay [3]; 0.081 in assay [5]; -0.178 in assay [6]; 0.189 in [7]. Further, the composite z-score in [8] is -0.015; in [9], -0.557; in [10] it was 0.663. For the same molecule, the z-score in assay [4] is -1.59 (inactive).
Turning to `COc1ccc(CCNC(=O)[C@@]2(c3ccc([N+](=O)[O-])cc3)CC(=O)N(CC34CC5CC(CC(C5)C3)C4)[C@@H]2c2ccc(CO)cc2I)cc1`, the composite z-score in assay [1] is 1.01; in assay [2], -0.153; in assay [3] it was -0.263; in [5], 1.15; in [6], 1.04; in assay [7] it was 0.233. Also, the composite z-score in [8] is 0.861; in [9], 0.424; in assay [10], -0.444. The z-score in assay [4] is -0.287 (inactive).
On to `CCOC(=O)C1=CCC(c2ccc(F)cc2)N(S(=O)(=O)c2ccc(C)cc2)C1` (stereo not given), for which the composite z-score in [1] was 0.12; in [2], 0.582; in assay [3], 0.291; in [5] it was -0.0564; in [6], 0.265; in assay [7], 0.192. Moreover, the composite z-score turned out to be 0.249 in assay [8], 0.127 in assay [9] and 1.01 in [10]. Besides, in [4], the z-score was 0.0136 (inactive).
In the case of `COc1ccc(C(O)C2C=CC3C(=O)N(C)C(=O)C3N2NC(=O)OC(C)(C)C)c2ccccc12` (stereo not given), the composite z-score in assay [1] amounted to 1.47; in assay [2] it was 0.578; in [3], 1.01; in assay [5], 1.16; in [6], 1.27; in assay [7] it was 0.138. Also, the figures for the composite z-score in assay [8], in assay [9] and in assay [10] were 1.32, -0.557 and 0.441, respectively. The z-score in assay [4] was 1.41 (inactive).
Take `C=C(CCCC)/C(=C/C[C@@H](OC(C)=O)c1ccccc1OCCO)c1cc(C(=O)OC)ccc1OC`: the composite z-score in [1] was 0.175; in assay [2], -0.211; in assay [3], -0.271; in [5], -0.104; in assay [6], 0.098; in assay [7] it was -0.657. Moreover, the figures for the composite z-score in assay [8], in assay [9] and in assay [10] were -0.458, -0.149 and 0.864, respectively. Moreover, the z-score in assay [4] was -0.5 (inactive).
For `CC(=O)NCCCC[C@@H]1NC(=O)[C@H]2C[C@@H](C(=O)O)[C@@H](c3ccc(O)cc3)N2C1=O`, the composite z-score in [1] came to 1.43; in assay [2] it was 0.13; in assay [3], 0.372; in assay [5], 1.32; in [6], 1.34; in assay [7] it was 1.02. The composite z-score worked out at 1.44 in [8], 1.28 in assay [9] and 1.47 in assay [10]. Moreover, the z-score in [4] is -0.177 (inactive).
For `COC(=O)[C@@]1(Cc2ccccc2)[C@H]2c3cc(C(=O)N4CCCC4)n(Cc4c(CO)[nH]cc(C)c4=O)c3C[C@H]2CN1C(=O)c1ccccc1`, the composite z-score in [1] is 0.893; in assay [2] it was 0.896; in [3], 1.24; in assay [5] it was 0.303; in assay [6], 0.132; in assay [7], 0.113. Further, the composite z-score was 0.0713 in [8], -0.135 in [9] and 1.27 in [10]. For the same molecule, the z-score in [4] was 0.796 (inactive).
Take `NCCCCCNC(=O)[C@H]1C[C@H]2C(=O)N[C@@H](Cc3ccccc3)C(=O)N2[C@H]1c1cccc(OCCO)c1`: the composite z-score is 0.0864 in [1]; 1.15 in [2]; 0.942 in assay [3]; -0.0314 in assay [5]; 0.213 in [6]; 0.0441 in assay [7]. Besides, the composite z-score worked out at 0.6 in [8], 0.4 in assay [9] and 1.34 in [10]. Moreover, the z-score in [4] is -0.365 (inactive).
As to `CCCC[C@H]1C[C@@H]1[C@@H]1N(P(=O)(c2ccccc2)c2ccccc2)C[C@@](O)(c2ccccc2)CC12CC2`, the composite z-score was 0.17 in assay [1]; 1.12 in [2]; 1.28 in assay [3]; -0.295 in [5]; 0.0826 in assay [6]; -0.678 in assay [7]. In addition, the composite z-score in assay [8] was 0.21; in [9] it was -1.51; in assay [10] it was 0.973. Also, the z-score in assay [4] was -0.644 (inactive).
On to `CCCCCCCCCCC(O)C1C=CC2C(=O)NC(=O)C2N1Nc1ccc(Cl)cc1Cl` (stereo not given), for which the composite z-score in [1] is -0.856; in assay [2] it was -0.214; in assay [3], 0.935; in assay [5], -0.127; in assay [6], -0.535; in [7], -0.724. For the same molecule, the composite z-score is -0.88 in assay [8], -1.04 in [9] and 1.14 in assay [10]. Also, the z-score in assay [4] was -0.723 (inactive).
Consider `CCCCCN1CC=CC23O[C@@H]4C=CCOC(=O)[C@@H]4[C@H]2C(=O)N(C(C)CO)[C@@H]3C1=O` (stereo not given in full), for which the composite z-score in [1] is 1.4; in assay [2], -0.162; in assay [3] it was 0.381; in [5] it was -0.571; in assay [6], -0.831; in assay [7] it was -1.44. Moreover, the composite z-score is -1.25 in assay [8], -0.693 in assay [9] and -0.469 in [10]. Moreover, the z-score in assay [4] was 1.03 (inactive).
As to `COc1cc(CO)cc(I)c1O[C@H]1C=C(C(=O)NCCO)C[C@@H](NC[C@@H]2CCCO2)[C@@H]1O`, the composite z-score in assay [1] is 0.922; in assay [2], -0.349; in assay [3], -0.204; in [5], 0.671; in [6], 0.0227; in [7], -0.0367. Also, the results for the composite z-score in [8], in [9] and in assay [10] were 0.334, 0.17 and -0.0437, respectively. Also, in assay [4], the z-score was -0.466 (inactive).
Regarding `CCCC[C@@H]1C[C@H]1[C@@H](NC(=O)c1cccnc1)c1ccc(Cl)cc1`, the composite z-score in assay [1] is -1.89; in assay [2], 0.636; in assay [3], 1.38; in assay [5] it was -2.18; in [6] it was -2.37; in assay [7], -2.19. Besides, the composite z-score in assay [8] was -2.37; in assay [9], -2.48; in assay [10] it was 0.0159. For the same molecule, the z-score in assay [4] was -2.46 (inactive).
